p53ts 39C kill – cytotoxicity in p53ts cells at nonpermissive temperature | H1299-p53A138V viability at 39C, ATP luminescence, 24 h | hit rate 1.5% among 130,000 | Potency, µM (top dose mostly 46.1 µM), inactives show at the top dose activity change, negative = cell killing, hits mostly cytotoxic; further: on the % scale 0 is the no-effect control and ±100 the full control effect; nearly all actives have a fitted effect of over 55% in size
IkB signaling – IkB pathway inhibition in ABC-DLBCL cells; ABC-DLBCL IkBa-CBG/CBR dual luciferase ratio, 4 h; response scale: scaled: untreated 0%, proteasome inhibitor 100%; Potency, µM (highest dose often 57.1 µM), inactives show at the highest dose IkBa stabilization activation; hit rate 0.04% among 110,000; active means well fitted curve in the direction sought with a large enough effect in the signal ratio, not every such curve was filed as active; inconclusive means small, poorly fitted or top-dose-only effect, or a change in a side signal; the % refers to the signal ratio;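 further: the direction sought is a rising ratio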
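Luminescence ratio of IκBα-fused green versus native red beetle luciferase in OCI-Ly3 cells, 4 h post-doxycycline with compound; red signal alone, scaled from basal (0%) to zero light (-100%), flagged nonspecific or cytotoxic effects.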
p53ts 32C tox – p53ts cell cytotoxicity, permissive temperature; H1299-p53A138V at 32C, ATP luminescence viability, 24 h; AID 924; hit rate 0.93% among 130,000; Potency, µM (titrated, usually from 46.1 µM), for inactives: at the highest dose activity change, negative = cytotoxicity, hits mostly cytotoxic;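 further: 0% = DMSO and -100% = full killing by reference compound; nearly all actives have a fitted effect of over 55% in size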
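H1299-p53 A138V cells (temperature-sensitive p53) exposed 24 h to up to 46 uM compound at 32C, where p53 is wild-type in conformation. Viability read as ATP luminescence and normalised to DMSO and 100 uM tamoxifen. AC50 fitted with the Hill equation.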
Peg3 imprint – induces erasure of genomic imprints in mouse ES cells; mouse ES Peg3-LacZ reporter, beta-gal luminescence, 40 h; Potency, µM (titrated, usually from 60.7 µM), for the others: at the top dose activity change, positive = activation, actives largely listed as activators; hit rate 0.02% among 110,000; AID 1948
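Gelatin-coated wells received 300 freshly trypsinized female ES cells with a Peg3LacZ-Neo reporter on the maternal allele, then incubated 40 hours at 37C. BetaGlo was added for 5 minutes at room temperature before a single luminescence read.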
* = called active by the depositor; [ ] = another dose, or the depositor's remark. Sampled rows, rich in hits. Any-hit rate of the full collection: about 1.7%. Unless noted, the call rests on the fitted dose curve; in most records, active means well fitted curve in the direction sought with a large enough effect; inconclusive means small, poorly fitted or top-dose-only effect, or another doubt; inactive means no such curve, though single readings can be large; an effect the other way counts as inactive or inconclusive. Potency means the concentration at half of the fitted maximal effect.

`OCCNCCCOc1cccc(Cl)c1Cl` gave p53ts 39C kill 13µM*, IkB signaling -1%, p53ts 32C tox inconclusive and Peg3 imprint -34%.
Screening Cc1ccccc1Nc1c(-c2ccc(N3CCOCC3)cc2)nc2cccc(C)n12 returned p53ts 39C kill 7.9µM*, IkB signaling inconclusive, p53ts 32C tox inconclusive and Peg3 imprint -11%[10.9 µM].
Clc1ccc(-c2nnc(NC3=NCCCCC3)o2)cc1 was read as p53ts 39C kill 13µM*, IkB signaling inconclusive, p53ts 32C tox 13µM* and Peg3 imprint -80%.
`COc1ccc(N=[N+]([O-])c2ccc(OC)cc2)cc1` gave p53ts 39C kill 16µM*, IkB signaling inconclusive, p53ts 32C tox -3%[1.84 µM] and Peg3 imprint -70%.
CC(C)N(CCC(=O)c1ccc2ccccc2c1)Cc1ccccc1 was read as p53ts 39C kill 32µM*, IkB signaling inconclusive, p53ts 32C tox 20µM* and Peg3 imprint -34%.
Screening FC(F)(F)c1cc(CO[C@H]2CCCN[C@H]2c2ccccc2)cc(C(F)(F)F)c1 returned p53ts 39C kill 13µM*, IkB signaling inconclusive, p53ts 32C tox inconclusive and Peg3 imprint -31%.
CCn1c(=O)n(CC)c2cc(N3CCCC3)c(NC(=O)Nc3cc(C)cc(C)c3)cc21 was read as p53ts 39C kill 13µM*, IkB signaling inconclusive, p53ts 32C tox inconclusive and Peg3 imprint 3%[10.9 µM].
Screening Oc1ccccc1C(Sc1nc2ccccc2s1)Sc1nc2ccccc2s1 returned p53ts 39C kill 16%[9.22 µM], IkB signaling -1%[11.4 µM], p53ts 32C tox -6%[9.22 µM] and Peg3 imprint -4%[10.9 µM].
Screening CNC(=O)[C@H]1O[C@@H](n2cnc3c(N)ncnc32)[C@H](O)[C@H]1O returned Peg3 imprint -9%.
Screening COc1ccccc1Nc1nn2c(=O)c3ccc(C(=O)NCc4ccc(F)cc4)cc3nc2s1 returned p53ts 39C kill 3.2µM*, IkB signaling -1%, p53ts 32C tox 3.2µM* and Peg3 imprint -36%[10.9 µM].
Screening COc1ccc(C(=O)CC2(O)C(=O)N(Cc3ccccc3)c3ccc(Br)cc32)cc1 (configuration not stated) returned p53ts 39C kill 13µM*, IkB signaling inconclusive, p53ts 32C tox 15% and Peg3 imprint -12%[10.9 µM].
For C[C@H]1[C@H](C)CC[C@@]2(C(=O)O)CC[C@]3(C)C(=CC[C@H]4[C@@]5(C)C[C@@H](O)[C@H](O)[C@@](C)(CO)[C@@H]5CC[C@@]43C)[C@@H]12 the results were IkB signaling -1%[11.4 µM].
Screening CCc1ccc(-n2c(=O)c3c(C)c(C(=O)N(C)C)sc3n(CC(=O)Nc3cc(Cl)ccc3C)c2=O)cc1 returned p53ts 39C kill 23%, IkB signaling 9%, p53ts 32C tox 4% and Peg3 imprint 16%[10.9 µM].
CCOc1ccccc1NC(=O)Cn1c(=O)n(-c2ccc(C)c(C)c2)c(=O)c2c(C)c(C(=O)N(C)C)sc21 was read as p53ts 39C kill 13µM*, IkB signaling -1%, p53ts 32C tox -3% and Peg3 imprint 25%[10.9 µM].
Screening Cc1cc(C2N=C(N)Nc3nc4ccccc4n32)c(C)n1-c1ccccc1Cl (configuration not stated) returned p53ts 39C kill -9%, IkB signaling 1%, p53ts 32C tox -16% and Peg3 imprint -42%.
CC(=O)Oc1ccc(/C=C\C(=O)C[C@@H]2O[C@@H](Oc3cc(OC(C)=O)c4c(c3)O[C@@H](c3ccc(OC(C)=O)cc3)CC4=O)[C@H](OC(C)=O)[C@H](OC(C)=O)[C@@H]2OC(C)=O)cc1 was read as IkB signaling -1%[11.4 µM].
Screening c1ccc2c(c1)CCCC2NC1=NCCC1 (configuration not stated) returned p53ts 39C kill 5%, IkB signaling 0%, p53ts 32C tox -2% and Peg3 imprint 6%.
For CO[C@@H]1/C=C\O[C@]2(C)Oc3c(C)c(O)c4c(O)c(c(CN5CCN(C)CC5)c(O)c4c3C2=O)NC(=O)/C(C)=C\C=C[C@@H](C)[C@@H](O)[C@H](C)[C@@H](O)C(C)[C@H](OC(C)=O)[C@@H]1C (some centres not stated) the results were Peg3 imprint -2%[10.9 µM].
C[C@@]12CC[C@H]3[C@H](CC=C4C[C@@H](O)CC[C@@]43C)[C@@H]1CC[C@@H]2N(CCO)CCO was read as p53ts 39C kill -1%[9.22 µM], IkB signaling -1%[11.4 µM] and p53ts 32C tox -1%[9.22 µM].
COc1cccc(C(=O)Nc2cccc(NC(C)=O)c2)c1 was read as p53ts 39C kill -3%, IkB signaling 19%, p53ts 32C tox -14% and Peg3 imprint -48%.
Screening O=C(c1cc2ccc3cccnc3c2[nH]1)N1CCN(c2ccc(Cl)cc2)CC1 returned p53ts 39C kill -21%, IkB signaling 0%, p53ts 32C tox -4% and Peg3 imprint -3%[10.9 µM].
CCCCCCCCCC(=O)N[C@@H](CN1CCOCC1)[C@@H](O)c1ccccc1 was read as p53ts 39C kill inconclusive, IkB signaling 4% and p53ts 32C tox -10%.
`Clc1ccc(-c2nnc(-c3ccc(Br)o3)o2)c(Cl)c1` gave p53ts 39C kill -29%, IkB signaling -3%, p53ts 32C tox -20% and Peg3 imprint -33%.
For N#Cc1c(/N=C/c2ccc(Br)s2)sc2c1CCC2 the results were p53ts 39C kill 12% and p53ts 32C tox -1%.
`Cc1cc(C(=O)Nc2sc3c(c2C#N)CCC3)no1` gave p53ts 39C kill 13µM*, IkB signaling -2%, p53ts 32C tox 10µM* and Peg3 imprint -52%.
For N#Cc1cccc(-c2nccc(-n3ccnc3)n2)c1 the results were p53ts 39C kill -12%, IkB signaling -1%[11.4 µM], p53ts 32C tox -10% and Peg3 imprint 4%.
`COc1ccc(-c2cc([C@H](O)C3CCCCN3)c3ccccc3n2)cc1` (some centres not stated) gave Peg3 imprint -9%[10.9 µM].
For O=C(OC1Cc2c(O)cc(O)cc2OC1c1cc(O)c(O)c(O)c1-c1c(C2Oc3cc(O)cc(O)c3CC2OC(=O)c2cc(O)c(O)c(O)c2)cc(O)c(O)c1O)c1cc(O)c(O)c(O)c1 (configuration not stated) the results were p53ts 39C kill 3%, p53ts 32C tox 3% and Peg3 imprint 0%.
`CCc1cccc(NC(=O)Cn2c(=O)n(CCC(=O)NCc3ccccc3Cl)c(=O)c3sccc32)c1` gave p53ts 39C kill 13µM*, IkB signaling inconclusive, p53ts 32C tox inconclusive and Peg3 imprint -5%[10.9 µM].
`O=c1[nH][nH]c(=S)c(=O)[nH]1` gave p53ts 39C kill 12%[9.22 µM], IkB signaling 1%[11.4 µM], p53ts 32C tox 7%[9.22 µM] and Peg3 imprint -8%[10.9 µM].
CC[C@@H]1[C@H]2CCCCN3[C@@H]2[C@@H](C[C@H]3[C@@H]2C[C@H](C)C(=O)O2)[C@@H]2[C@H]1OC(=O)[C@H]2C was read as IkB signaling 2%[11.4 µM].
For COc1nc(C)ccc1-c1noc(-c2ccco2)n1 the results were p53ts 39C kill 13µM*, IkB signaling -3%, p53ts 32C tox 13µM* and Peg3 imprint -67%.
`O=C(/C=C/Nc1ccc(F)cc1)c1ccco1` gave p53ts 39C kill 13µM*, IkB signaling inconclusive, p53ts 32C tox 7.9µM* and Peg3 imprint -23%.
Screening O=C(Nc1ccccc1-c1nc2ccccc2o1)c1ccc2c(c1)OCCO2 returned p53ts 39C kill 0%, IkB signaling -1%, p53ts 32C tox -12% and Peg3 imprint -2%.
CCc1ccccc1Nc1nn2c(=O)c3ccc(C(=O)NCc4ccccc4OC)cc3nc2s1 was read as p53ts 39C kill 5%, IkB signaling inconclusive, p53ts 32C tox -11% and Peg3 imprint 14%[10.9 µM].
